Cruzain inh noDet = qHTS Assay for Promiscuous and Specific Inhibitors of Cruzain (without detergent). Cruzipain (Trypanosoma cruzi), P25779. purified cruzain, Z-FR-AMC fluorescence, no detergent. Potency, µM, without a hit: max response, negative = inhibition, actives largely listed as inhibitors. 200,000 compounds, 2.3% hits. AID 1476, 2009;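 further: plate controls were enzyme without inhibitor for no effect and buffer without enzyme for full effect; nearly all actives have a fitted effect of over 40% in size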
Target sequence (P25779 123-467 limits assumed): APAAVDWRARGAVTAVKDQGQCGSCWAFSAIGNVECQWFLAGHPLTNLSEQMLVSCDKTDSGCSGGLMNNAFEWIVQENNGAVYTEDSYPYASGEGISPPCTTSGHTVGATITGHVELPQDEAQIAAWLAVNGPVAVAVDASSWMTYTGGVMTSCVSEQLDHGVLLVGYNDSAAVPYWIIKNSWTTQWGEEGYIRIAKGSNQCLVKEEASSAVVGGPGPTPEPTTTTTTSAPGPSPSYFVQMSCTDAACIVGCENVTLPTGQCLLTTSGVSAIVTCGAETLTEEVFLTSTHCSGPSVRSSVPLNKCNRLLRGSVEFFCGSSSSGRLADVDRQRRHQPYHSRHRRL
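Purified cruzain at 1.5 nM, pre-incubated 15 min with compound at room temperature in 100 mM sodium acetate pH 5.5, 5 mM DTT, 0.00005% Triton X-100. Reaction started with 2 uM Z-FR-AMC; AMC fluorescence increase over 60 s gives rate.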
NS1 inh = qHTS Assay for Inhibitors of Influenza NS1 Protein Function | AID 2326, 2010 | Potency, µM (top dose mostly 46.1 µM), for the others: at the top dose activity, positive = more growth | 270,000 compounds, 0.4% hits; calls by dose curve; further: actives are rising curves; nearly all actives have a fitted effect of over 50% in size
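Recovery from NS1-induced slow growth read by OD600 in budding yeast switched to galactose assay medium (pH 6.0, -URA) at 1:100 dilution. Compound 23 nl per well; the matching strain lacking NS1 serves as control.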
Cruzain inh Det = qHTS Assay for Promiscuous and Specific Inhibitors of Cruzain (with detergent); purified cruzain, Z-FR-AMC fluorescence, 0.01% Triton; Potency, µM, for the others: max response, negative = inhibition, actives largely listed as inhibitors; 200,000 compounds, 0.43% hits; AID 1478, 2009;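 further: plate controls were neutral wells for no effect and buffer without enzyme for full effect; nearly all actives have a fitted effect of over 40% in size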
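Enzyme 1.5 nM, Z-FR-AMC 2 uM, NaOAc 100 mM pH 5.5, DTT 5 mM, Triton X-100 0.01%; 15 min RT compound preincubation; kinetic ex360/em450, 60 s delta.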
Numbers without * were called inactive. Only a selection was taken, and hits are over-represented in it overall. Unless noted, the call rests on the fitted dose curve; in most records, active means well fitted curve in the direction sought with a large enough effect; inconclusive means small, poorly fitted or top-dose-only effect, or another doubt; inactive means no such curve, though single readings can be large; an effect the other way counts as inactive or inconclusive. Potency means the concentration at half of the fitted maximal effect.

Screening Nc1cc(N)nc(SCC(=O)Nc2ccc3c(c2)OCO3)n1 returned NS1 inh 14%.
For CCOC(=O)/C(Sc1nc(-c2ccccc2)cc(-c2ccccc2)c1C#N)=C(\C)O the results were NS1 inh 4%.
`Cc1sc(NC(=O)CN2CCCC2)nc1-c1ccc2c(c1)CCN2C(=O)c1cccc(F)c1` gave NS1 inh 23%.
For Cc1noc(/C=C/c2ccccc2F)c1S(=O)(=O)N1CCC(C(=O)N2CCOc3ccccc32)CC1 the results were Cruzain inh noDet -1% and Cruzain inh Det 0%.
COc1ccc(-n2c(C)c([N+](=O)[O-])c3ccc(O)c(CN(C)C)c32)cc1 was read as Cruzain inh noDet 25µM*, NS1 inh inconclusive and Cruzain inh Det -21%.
For CCOC(=O)c1c(C)[nH]c(C)c1S(=O)(=O)N1CCCC(C(=O)Nc2ccc(F)cc2F)C1 (stereo not drawn) the results were Cruzain inh noDet 6% and Cruzain inh Det 2%.
For O=C(O)COc1ccccc1/C=N/NC(=O)CSc1nnc(SCc2ccc(Cl)cc2)s1 the results were NS1 inh 12%.
For O=C(Cc1ccc(Cl)cc1)Nc1ccc(NC(=O)c2ccccc2)cc1 the results were Cruzain inh noDet 25µM*, NS1 inh 7% and Cruzain inh Det 1%.
`Cc1ccc(NC(=S)N(Cc2cccs2)Cc2cc3cccc(C)c3[nH]c2=O)cc1` gave Cruzain inh noDet 16µM*, NS1 inh 12% and Cruzain inh Det -3%.
CC(C)OCCCNc1ncnc2c1[nH]c1ccccc12 was read as Cruzain inh noDet 16µM*, NS1 inh -23% and Cruzain inh Det inconclusive.
`COc1cccc([C@@H]2Oc3ccc(Br)cc3C(=O)[C@H]2OC(=O)NS(=O)(=O)c2ccc(C)cc2)c1` gave Cruzain inh noDet -11% and Cruzain inh Det 1%.
Screening Cc1cc2cc(CNC(=O)c3ccc(Br)o3)ccc2[nH]1 returned NS1 inh 0%.
Screening Cc1oc(-c2ccc(C(=O)NC(C)c3ccccc3)cc2)nc1CS(=O)(=O)c1ccccc1 (stereo not drawn) returned Cruzain inh noDet 1% and Cruzain inh Det -4%.
COc1cc(OC)cc(C(=O)NCC(=O)OCC(=O)c2cc(OC)ccc2OC)c1 was read as Cruzain inh noDet 0%, NS1 inh -6% and Cruzain inh Det -17%.
`N#Cc1ccsc1NC(=O)CSc1ncn[nH]1` gave Cruzain inh noDet -5%, NS1 inh 8% and Cruzain inh Det 5%.
`Cc1ccc(/C=C(\C#N)C(=O)Nc2cccc(Cl)c2)o1` gave Cruzain inh noDet 10µM* and Cruzain inh Det 0%.
Screening O=C(Nc1ccc(Cl)cc1)[C@@H]1[C@@H]2C(=O)N(c3ccc(Cl)cc3)C(=O)[C@@H]2[C@H]2C=CC=NN21 returned Cruzain inh noDet 20µM*, NS1 inh 11% and Cruzain inh Det -5%.
`NC(=O)NC(=O)[C@H]1CCCC[C@@H]1C(=O)O` gave Cruzain inh noDet 6%, NS1 inh 4% and Cruzain inh Det 3%.
For O=C(O)[C@@H]1CCCN1Cc1ccc2c(c1)OCO2 the results were Cruzain inh noDet 0%, NS1 inh -6% and Cruzain inh Det 0%.
Screening C[N+]1([C@H](CO)Cc2c[nH]c3ccccc23)Cc2ccccc2C1 returned Cruzain inh noDet -1%, NS1 inh -8% and Cruzain inh Det 1%.
Screening O=S(=O)(c1ccccc1)c1nc(-c2ccco2)oc1NCc1ccco1 returned Cruzain inh noDet -7%, NS1 inh -33% and Cruzain inh Det -9%.
NC(=S)N/N=C/c1ccc(-c2cccc([N+](=O)[O-])c2)o1 was read as Cruzain inh noDet 3.2µM*, NS1 inh -1% and Cruzain inh Det 2.8µM*.
For CCOC(=O)c1c(NC(=S)Nc2ccc(Cl)cc2)sc(C)c1C the results were Cruzain inh noDet 4µM*, NS1 inh -1% and Cruzain inh Det -4%.
Cn1cc(/C=C(\C#N)C(=O)Nc2ncc(Cc3ccc(Cl)cc3)s2)c2ccccc21 was read as Cruzain inh noDet 7.9µM*, NS1 inh 8% and Cruzain inh Det -4%.
Cc1ccccc1CN1C(=O)C2(c3ccccc31)N(c1ccccc1)C(=O)CS2(=O)=O (stereo not drawn) was read as Cruzain inh noDet -29% and Cruzain inh Det 2%.
COC(=O)C/C=C/[C@@H](C)[C@@H](Cc1ccccc1Br)OC was read as Cruzain inh noDet -2% and Cruzain inh Det 1%.
COc1ccc(OC)c(NC(=O)c2cc(-c3cc(Cl)ccc3O)n[nH]2)c1 was read as Cruzain inh noDet inconclusive, NS1 inh 5% and Cruzain inh Det 0%.
Screening CCCCOc1ccc(NC(=O)C(=O)NCCC2=CCCCC2)cc1 returned Cruzain inh noDet 10µM*, NS1 inh 0% and Cruzain inh Det 3%.
Cc1ccc(-c2nnc(Nc3ccc(Cl)c(Cl)c3)c3ccccc23)cc1S(=O)(=O)N(C)C was read as Cruzain inh noDet 6.3µM* and Cruzain inh Det -3%.
For Cc1ccc2nc(N3CCN(c4ccccc4)CC3)c3nnnn3c2c1 the results were Cruzain inh noDet -2% and Cruzain inh Det 0%.
O=C(COc1ccc2ccccc2c1)Nc1nc2ccccc2[nH]1 was read as Cruzain inh noDet 25µM*, NS1 inh -20% and Cruzain inh Det 1%.
`CCOc1cc(C#N)c(-n2nnc3c(sc4nc(C)cc(C)c43)c2=O)cc1OCC` gave Cruzain inh noDet -3% and Cruzain inh Det 1%.
CCOC(=O)c1c(NC(=S)Nc2ccccc2)sc2c1CC(C)(C)SC2 was read as Cruzain inh noDet 13µM*, NS1 inh 28% and Cruzain inh Det -4%.
Screening O=C(NCCc1ccccc1)c1cccc(Br)n1 returned Cruzain inh noDet inconclusive and Cruzain inh Det 0%.
For O=C(O)NCc1ccccc1 (tested in a mixture with another compound) the results were Cruzain inh noDet -10%, NS1 inh -5% and Cruzain inh Det 1%.
Screening CN(C)CCCc1cccnc1 returned Cruzain inh noDet 5%, NS1 inh 0% and Cruzain inh Det 0%.
CCc1ccc2occ(CC(=O)Nc3sc4c(c3C(=O)OC)CCC4)c2c1 was read as Cruzain inh noDet -27% and Cruzain inh Det -4%.
`O=C(Cn1c(=O)n(Cc2ccc3c(c2)OCO3)c(=O)c2ccccc21)N1CCCc2ccccc21` gave Cruzain inh noDet 32µM*, NS1 inh -16% and Cruzain inh Det -5%.
C=C(C)[C@]12C[C@@H](C)[C@@]34OC(Cc5ccccc5)(O[C@@H]1[C@@H]3C=C(COC(=O)Cc1cc(OC)c(O)cc1I)C[C@]1(O)C(=O)C(C)=C[C@@H]41)O2 was read as Cruzain inh noDet -1% and Cruzain inh Det -1%.
O=C(NCc1cccc(Cl)c1)c1cc2c(s1)-c1ccccc1SC2 was read as Cruzain inh noDet 25µM* and Cruzain inh Det -6%.
For OC(CNCCC1C=Nc2ccccc21)Cn1c2ccc(Cl)cc2c2cc(Cl)ccc21 (stereo not drawn) the results were Cruzain inh noDet 6.3µM*, NS1 inh inconclusive and Cruzain inh Det -16%.
